IL-1B inflam inh – qHTS for Inhibitors of Inflammasome Signaling: IL-1-beta AlphaLISA Primary Screen; 360,000 compounds, 4.7% hits; THP-1 LPS/ATP IL-1B secretion, AlphaLISA, 16 h; active compounds read low; activity change, % at 57.5 µM; in the data active = activity change below about -50%; inconclusive = mostly about -30% to -49%
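THP-1 cells pretreated 1 hr with compounds (up to 57.5 uM final), then stimulated with LPS (250 ng/mL final) plus ATP (1.25 mM final); secreted IL-1B measured by AlphaLISA after 16 hr, decreased signal indicating inhibition.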
HT1080-NT tox – qHTS for induction of synthetic lethality in tumor cells producing 2HG: qHTS for the HT-1080-NT fibrosarcoma cell line | HT-1080-NT fibrosarcoma viability, CellTiter-Glo ATP luminescence, 48 h | Potency, µM (titrated, usually from 46.1 µM), inactives show top-dose activity, negative = less viability, actives largely listed as cytotoxic | 360,000 compounds, 1.6% hits | AID 686970, 2013;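 also: NT is the 2HG producing partner of a matched IDH1 knockdown line; potency is read from the fitted curve at half-maximal effect; 0% = DMSO-treated cells and -100% = media-only wells without cells; nearly all actives have a fitted effect of over 55% in size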
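Compounds were tested in concentration-response format on HT-1080-NT cells for 48 hours at 37 degrees C. Cell viability came from CellTiter-Glo luminescence; curves were classified by r2, response magnitude and activity.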
DT40 TDP1 CPT – qHTS for Inhibitors of human tyrosyl-DNA phosphodiesterase 1 (TDP1): qHTS in cells in presence of CPT; chicken DT40 Tdp1-/-;hTDP1 cells + 20 nM CPT, ATP luminescence, 48 h; Potency, µM (series often up to 46.2 µM), for the others: at the top dose activity change, negative = growth inhibition, hits mostly inhibitors; 420,000 compounds, 12% hits; also: potency is read from the fitted curve at half-maximal effect; nearly all actives have a fitted effect of over 55% in size
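Chicken DT40 Tdp1-/- cells complemented with human TDP1, 400 cells/well, exposed to compounds plus 20 nM camptothecin for at least 48 h at 37 C; viability read as ATP content by CellTiter-Glo luminescence.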
HT1080 IDH1KD tx – qHTS for induction of synthetic lethality in tumor cells producing 2HG: qHTS for the HT-1080-IDH1KD cell line; HT-1080 IDH1 knockdown viability, ATP luminescence, 48 h; Potency, µM (titrated, usually from 46.1 µM), for the others: at the top dose activity, negative = toxicity, actives largely listed as cytotoxic; 360,000 compounds, 2% hits;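 also: potency is read from the fitted curve at half-maximal effect; 0% = DMSO wells and -100% = cell-free medium wells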
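Cytotoxicity counter-line: IDH1KD HT-1080, 48 h, CellTiter-Glo. Curves classed by r2, magnitude and activity.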
TDP1 cell noCPT – qHTS for Inhibitors of human tyrosyl-DNA phosphodiesterase 1 (TDP1): qHTS in cells in absence of CPT | 420,000 compounds, 15% hits | AID 686978, 2013 | Potency, µM (doses to about 46.2 µM), without a hit: at the highest dose activity change, negative = growth inhibition, most hits filed as inhibitors | DT40 Tdp1-/- hTDP1 cells, no CPT, ATP luminescence, 48 h; also: potency is read from the fitted curve at half-maximal effect; nearly all actives have a fitted effect of over 55% in size
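Camptothecin absent (DMSO only). Human TDP1-complemented DT40 knockout cells, 400 cells/well, 37 °C for minimum 48 hr; ATP measured via CellTiter-Glo, 30 min dark incubation, luminescence.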
* hit, by the source's call; u = inconclusive; x = no result shown; [ ] = another dose, or the depositor's remark. Most compounds without a hit are left out; they make up all but 19% or so of the library. Unless noted, calls follow the shape of the dose curve; as a rule, active = well fitted curve in the direction sought with a large enough effect; inconclusive = small, poorly fitted or top-dose-only effect, or another doubt; inactive = no such curve, though single readings can be large; an effect the other way counts as inactive or inconclusive. Unless noted, % is scaled to controls: 0 for no effect and ±100 for the full control effect.

SMILES	IL-1B inflam inh	HT1080-NT tox	DT40 TDP1 CPT	HT1080 IDH1KD tx	TDP1 cell noCPT
COc1ccc(CCC(=O)NC2CCCCC2)cc1	5	10%	-6%	18%	15%
CS(=O)(=O)c1ccc(C(=O)OCC(=O)NC(=O)C2CCCCC2)cc1[N+](=O)[O-]	-60*	u	9.2µM*	u	u
CCn1c(-c2cc3c(C(F)(F)F)nn(C)c3s2)n[nH]c1=S	-6	-4%	-7%	0%	-2%
Cc1nc(C(F)(F)F)ccc1C(=O)N1CCC(C)(C(=O)NS(=O)(=O)C2CC2)C1 (configuration not stated)	5	30%	-12%	8%	-3%
COC(=O)CCC(=O)NNC(=O)Cc1ccccc1	15	16%	0%	11%	17%
Cc1ccc(S(=O)(=O)N2CCN(c3nc(-n4ccnn4)nc4ccccc34)CC2)cc1	x	20%	13µM*	12%	16µM*
Cc1ccccc1N1C(S)=C(C#N)C(=O)NC12CCCCC2	8	5%	-6%	-1%	-19%
Cc1ccc(NC(=O)c2ccc(NS(=O)(=O)c3cccc4cccnc34)cc2)cc1	u	u	u	u	-24%
CCSc1nc(-c2ccccc2)nc2c1Cc1c(CO)cnc(C)c1O2	x	x	-9%	x	-2%
O=C(c1ccc(Sc2ccc(F)cc2)c([N+](=O)[O-])c1)N1CCOCC1	-6	2%	-21%	-1%	u
CC1=C(C)C(=O)C(C(CCCCCC(=O)O)c2ccccc2)=C(C)C1=O (configuration not stated)	x	x	17µM*	x	u
CC(C)CNC(=S)N(CCN(C)C)Cc1cc2cc3c(cc2[nH]c1=O)OCO3	u	-1%	u	-7%	5.2µM*
O=c1cc2nc(-c3ccccc3)nc(SCc3cccc(Br)c3)n2[nH]1	x	x	u	x	9.2µM*
COc1ccc(N(CC(=O)NCC2CCCO2)C(=O)CCC(=O)Nc2nccs2)cc1 (configuration not stated)	13	-4%	-2%	-5%	0%
CCOC(=O)c1cc2c(ccn2C)n1CC(=O)Nc1ccc(F)cc1	-25	1%	23µM*	3%	-21%
COc1ccc(-n2c(=O)c3ccccc3n(CC(=O)OCc3ccccc3)c2=O)cc1OC	1	9%	1%	-6%	-19%
O=C(C1CCC(CNc2nc(=S)[nH]c3ccccc23)CC1)N1CCN(c2ccc(F)cc2)CC1 (configuration not stated)	-72*	u	2.6µM*	u	4.6µM*
Cc1cccc(NC(=O)CSc2nccn2-c2cccc(Cl)c2)c1C	x	x	21µM*	x	u
Cc1cc(C)c2ccc(=O)n(CC(=O)N/N=C/c3ccccc3Cl)c2n1	15	2%	3%	10%	-14%
CCOC(=O)N1CCC2(CC1)C(C#N)=C(N)Oc1n[nH]c(C)c12	16	12%	-18%	7%[9.24 µM]	-4%
COc1cccc(/C(C)=N/Nc2ccc(S(=O)(=O)N3CCCCC3)cn2)c1	-2	-11%	u	-9%	2.9µM*
Cc1ccc(C(=O)Nc2nnc(S(=O)(=O)N3c4ccccc4CC3C)s2)cc1 (configuration not stated)	x	x	u	x	23µM*
COC(=O)[C@@]12C[C@@H](CC(=O)NCC34CC5CC(CC(C5)C3)C4)C(=O)N(CCc3ccc(OC)c(OC)c3)C1=CCC(C)(C)C2	-98*	u	16µM*	u	15µM*
